Common to all, as to assay: NCI-60 one-dose screen, 48 h (100 = growth as untreated, 0 = no growth, -100 = all killed)
Conditions in all cases: 10 µM unless noted

The subject of assay [1] is DU-145 prostate.
Assay [2] deals with K-562 leukemia.
Assay [3] concerns MALME-3M melanoma.
In assay [4] the test system is MDA-MB-231 breast.
The subject of assay [5] is RXF 393 renal.
Assay [6] has as its system SF-268 CNS.
In assay [7] the test system is SF-295 CNS.
For assay [8], the system named is SF-539 CNS.
Assay [9] concerns UACC-257 melanoma.
For assay [10], the system named is M14 melanoma.

The structures appear in SMILES notation. “And” between values parts separate entries of the source, which are not always exact repeats. Equal entries are not always repeated. This is part of a sample that, as a whole, favours compounds with a hit. Of some 83,000 tested, about 20% had one in any assay.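 Note: values are percent growth. 100 is the growth of untreated cells, values between 100 and 0 indicate rising inhibition; between -100 and 0 indicates cell death.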 The source made the active and inactive calls. The calls were made as follows: active = growth percent below 10; inactive = the rest.

Take `CN(C)c1ccc2nc3ccc(=O)cc-3sc2c1`: the growth in [1] is 35.7% (inactive) and 51.2% (inactive); in assay [2], 20.4% (inactive) and 23% (inactive); in assay [3] it was 1.88% (active) and 22.1% (inactive); in assay [4], 30.4% (inactive) and 43% (inactive); in assay [5] it was 52.2% (inactive) and 82% (inactive); in [6], 52.9% (inactive) and 63% (inactive). Besides, the growth was 6.09% (active) and -15.3% (active) in [7]; 10.3% (inactive) and 1.75% (active) in [8]; -21.8% (active) and 24.8% (inactive) in assay [9]; 9.73% (active) and 7.61% (active) in assay [10].
As to `CCCCC(NC(=O)CN1C(=O)/C(=C/C(C)=C/c2ccccc2)SC1=S)C(=O)O` (stereo not given), the growth in [1] is 111% (inactive); in assay [2] it was 107% (inactive); in [3], 91.8% (inactive); in [4], 92.7% (inactive); in assay [5], 105% (inactive); in assay [6], 100% (inactive). For the same molecule, the growth in [7] is 95% (inactive); in [8] it was 101% (inactive); in [9] it was 104% (inactive); in assay [10], 96.6% (inactive).
For the molecule `COc1ccc2c(c1)CC[C@@H]1[C@@H]2CC[C@]2(C)C3C(=CCC4C(=O)N(c5ccccc5)C(=O)C43)C[C@@H]12` (stereo not given in full), the growth in assay [1] is 114% (inactive); in [2], 76.9% (inactive); in assay [3], 96.1% (inactive); in [4], 86.6% (inactive); in assay [5], 93.7% (inactive); in assay [6] it was 94.1% (inactive). Moreover, the growth in assay [7] was 96.4% (inactive); in assay [8], 96.7% (inactive); in [9], 86.1% (inactive); in assay [10] it was 89.4% (inactive).
For the molecule `CN1CCN(Cc2ccc(NC(=O)c3cccc(C#Cc4c(N)ncc5ccc(F)cc45)c3)cc2C(F)(F)F)CC1`, the growth was -89.9% (active) in assay [1]; -29.5% (active) in assay [2]; -54.5% (active) in assay [3]; -79% (active) in assay [4]; -89.6% (active) in assay [5]; -45.8% (active) in assay [6]. In addition, the growth was -65.4% (active) in assay [7], -94.5% (active) in assay [8], -62.5% (active) in [9] and -71% (active) in assay [10].
In the case of `Nc1ccc(-c2nc3ccc4[nH]ncc4c3c3c2CCCC3)cc1F`, the growth was 38.6% (inactive) in [1]; 30.2% (inactive) in assay [2]; 28.3% (inactive) in assay [3]; 37.6% (inactive) in assay [4]; -13% (active) in assay [5]; 39.9% (inactive) in [6]. For the same molecule, the growth in [7] is 37.8% (inactive); in assay [8], 24.5% (inactive); in assay [9], 26.6% (inactive); in assay [10], 24.9% (inactive).
Take `COc1ccc2c(c1)oc1c(C)c3c(c(C)c12)C(=O)N(Nc1ccccc1)C3=O`: the growth is 97.4% (inactive) in assay [1]; 101% (inactive) in [2]; 99.5% (inactive) in assay [3]; 105% (inactive) in assay [4]; 116% (inactive) in assay [5]; 100% (inactive) in assay [6]. Further, the growth in [7] is 97.1% (inactive); in [8], 95.1% (inactive); in assay [9], 109% (inactive); in assay [10], 95.3% (inactive).
Regarding `Clc1ccc2c(c1)N(c1ncnc3ccc(-c4cnc5[nH]ccc5c4)cc13)CC2`, the growth in [1] was 27.6% (inactive); in assay [2], 5.53% (active); in assay [3] it was 7.46% (active); in [4], 35.6% (inactive); in assay [5], 4.78% (active); in assay [6], 39.8% (inactive). Also, the growth in assay [7] was 19.7% (inactive); in [8] it was 27.5% (inactive); in assay [9], 34.4% (inactive); in assay [10], 8.89% (active).
On to `CCOC(=O)c1nnn(Cc2cc(=O)oc3c2ccc2ccccc23)c1C`, for which the growth was 103% (inactive) in assay [1]; 104% (inactive) in [2]; 98.5% (inactive) in assay [3]; 98.7% (inactive) in assay [4]; 112% (inactive) in assay [5]; 105% (inactive) in assay [6]. In addition, the growth in assay [7] was 98.8% (inactive); in assay [8], 98.8% (inactive); in assay [9], 94% (inactive); in [10] it was 98.1% (inactive).
For the molecule `O=C1/C(=C/c2ccc(-c3cccc(C(F)(F)F)c3)o2)SC(=S)N1CCc1ccc(O)cc1`, the growth in [1] is 12.8% (inactive); in assay [2], 20.6% (inactive); in assay [3], 71.6% (inactive); in assay [4] it was 90.5% (inactive); in assay [5] it was 82.2% (inactive); in assay [6], 56.8% (inactive). Besides, the growth in assay [7] was 96.6% (inactive); in assay [8], 76.2% (inactive); in assay [9] it was 95% (inactive); in [10], 57.5% (inactive).
Take `O=C(Nc1ncc(Cc2cccc(C(F)(F)F)c2)s1)c1ccc(-n2cnnn2)cc1`: the growth in assay [1] is 60.3% (inactive); in [2], 21% (inactive); in [3] it was 62.6% (inactive); in assay [4] it was 96.9% (inactive); in [5], 103% (inactive); in assay [6] it was 55.4% (inactive). Besides, the growth was 32.2% (inactive) in assay [7], 47.9% (inactive) in assay [8], 46.8% (inactive) in assay [9] and 41.4% (inactive) in assay [10].
With `O=c1c(/C=C/c2ccco2)nnc2sc(Nc3ccc(Cl)cc3)nn12`, the growth in assay [1] is 111% (inactive); in [2], 97.9% (inactive); in assay [3], 100% (inactive); in assay [4], 96.4% (inactive); in assay [5], 114% (inactive); in assay [6], 103% (inactive). Further, the growth in assay [7] was 105% (inactive); in assay [8] it was 90.6% (inactive); in assay [9], 104% (inactive); in assay [10], 101% (inactive).
As for `CC(=O)N1N=C(c2ccc(Nc3nc(Nc4ccc(F)cc4)nc(Nc4ccc(F)cc4)n3)cc2)CC1c1ccccc1` (stereo not given), the growth in [1] is 116% (inactive); in assay [2], 80.1% (inactive); in assay [3], 76.2% (inactive); in assay [4], 80.1% (inactive); in assay [5], 60.6% (inactive); in [6], 86.1% (inactive). Further, the growth was 132% (inactive) in assay [7], 110% (inactive) in assay [8], 108% (inactive) in [9] and 85% (inactive) in assay [10].
On to `CC[C@]1(O)CC2CN(CCc3c([nH]c4ccccc34)C(C(=O)OC)(c3cc4c(cc3OC)N(C=O)[C@H]3[C@@](O)(C(=O)OC)[C@H](OC(C)=O)[C@]5(CC)[C@@H]6C[C@@H]6CN6CC[C@]43[C@@H]65)C2)C1` (stereo not given in full), for which the growth in assay [1] is -41.4% (active); in [2], 27.5% (inactive); in [3] it was 34.2% (inactive); in assay [4] it was -27.5% (active); in [5] it was 32.9% (inactive); in assay [6], 15.3% (inactive). Further, the growth is -4.56% (active) in assay [7], 0.385% (active) in [8], 53.2% (inactive) in assay [9] and -31.6% (active) in assay [10].

Values taken from PubChem BioAssay (NCI).
